Experiment [1] is described as follows: Viability qHTS for spleen associated tyrosine kinase inhibitor (SYKi) naive MV4-11 cells (AID 1963823). Also: nearly all actives have a fitted effect of over 40% in size. The essentials: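 Viability of MV4-11 AML cells lacking prior SYK inhibitor exposure is scored by CellTiter-Glo luminescence following 72 hr compound incubation at 37 C, 5% CO2, seeded at 500 cells per well.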
A short description of experiment [2]: Viability qHTS for spleen associated tyrosine kinase inhibitor (SYKi) drug resistant MV4-11 cells (AID 1963824). Also: nearly all actives have a fitted effect of over 35% in size. The procedure, abridged: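 SYK inhibitor-resistant MV4-11 AML cells, 500 per well, added to predispensed compounds and incubated 72 hr at 37 C, 5% CO2. Viability measured by CellTiter-Glo luminescence after 10 min at room temperature.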
Experiment [3] can be described thus: Cellular viability qHTS for adrenocortical cancer (ACC) cell line SW-13 (AID 1963989). Also: nearly all actives have a fitted effect of over 65% in size.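 As to activity (max response): cells grown in serum-free medium with ITS supplement; % is scaled to controls: 0 for no effect and ±100 for the full control effect.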 Conditions: SW-13 ACC cells viability, CellTiter-Glo, 48 h; activity (max response): active compounds read low. The essentials:
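Compound titrations (up to 46 uM final, in DMSO) were applied to SW-13 cells for 48 h at 37C/5% CO2. Reading used CellTiter-Glo after 20 min at room temperature; fitted curves yielded IC50 and efficacy.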
On the technique in general: Quantitative high-throughput screening tests each substance at several concentrations.

Experiment [4] is described as follows: Cellular viability qHTS for adrenocortical cancer (ACC) cell line NCI-H295R (AID 1963990). Also: nearly all actives have a fitted effect of over 60% in size. The essentials:
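Readout: CellTiter-Glo luminescence, 20 min RT. Exposure: 48 h, 37C/5% CO2. Cells: NCI-H295R, ITS-DMEM serum-free. Range: up to 46 uM. Analysis: 4PL fit, IC50 plus efficacy.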

Where “and” joins values, the source holds several entries; their conditions need not be identical. Identical values can stand only once. Inconclusive results are not listed. A number with no mark means an inactive call. Calls of active or inactive are those of the source. Calls follow the shape of the dose curve; as a rule, active = well fitted curve in the direction sought with a large enough effect; inconclusive = small, poorly fitted or top-dose-only effect, or another doubt; inactive = no such curve, though single readings can be large; an effect the other way counts as inactive or inconclusive.

For nine compounds, Potency and activity (max response) results are on record in PubChem BioAssay (NCATS).
Potency is read from the fitted curve at half-maximal effect.

With `C[C@H](NC(=O)CCC(F)(F)F)C(=O)N[C@@H]1C(=O)N(CCO)c2ncccc2-c2ccccc21`, the Potency entry in experiment [1], in experiment [2] and in experiment [4] was “inactive” each time. Moreover, the activity (max response) in experiment [3] was -28.7%.
For the compound `O=C(Nc1ccc(-c2ccnc(Nc3ccc(N4CCOCC4)cc3)n2)cc1)C1CCCN1` (stereo unspecified), the Potency is 1.66 µM (active) in experiment [1]; 1.46 µM (active) and 2.35 µM (active) in experiment [2]. For the same compound, the activity (max response) in experiment [3] was -0.397%. The Potency result in experiment [4] is “inactive”.
As to `COC(C)(C)CCn1nc(Nc2c(C)cccc2C)c2cnc(Nc3ccc(OCCN4CCCC4)c(F)c3)nc21`, the Potency in experiment [1] was 731 nM (active) and 742 nM (active); in experiment [2] it was 1.03 µM (active) and 1.66 µM (active); in experiment [3], 2820 nM (active); in experiment [4] it was 3980 nM (active).
As to `Cc1cnc(NS(=O)(=O)c2ccc(N)cc2)nc1`, the Potency entry in experiment [1], in experiment [2] and in experiment [4] was “inactive” in each case. In addition, the activity (max response) in experiment [3] is 9.12%.
Consider `CCCCCCCC/C=C\CCCCCCCCN`, for which the Potency entry in experiment [1], in experiment [2] and in experiment [4] was “inactive” each time. Moreover, the activity (max response) in experiment [3] is 7.78%.
With `COCCNCc1ccc(-c2cc3nccc(Oc4ccc(NC(=S)NC(=O)Cc5ccc(F)cc5)cc4F)c3s2)nc1`, the Potency in experiment [1] was 0.0164 µM (active); in experiment [2] it was 25.9 nM (active); in experiment [3], 28200 nM (active); in experiment [4] it was 12600 nM (active).
For the compound `CN1[C@@H]2CC[C@H]1CC(NC(=O)n1c(=O)[nH]c3ccccc31)C2` (stereo partly specified), the Potency result in experiment [1], in experiment [2] and in experiment [4] was “inactive” throughout. Also, the activity (max response) in experiment [3] was 2.49%.
With `Cc1cccc(C)c1NC(=O)CN(CC(=O)O)CC(=O)O`, the Potency entry in experiment [1], in experiment [2] and in experiment [4] was “inactive” throughout. Moreover, the activity (max response) in experiment [3] is 9.48%.
On to `CC(C)(Oc1ccc(CCNC(=O)c2ccc(Cl)cc2)cc1)C(=O)O`, for which the Potency result in experiment [1], in experiment [2] and in experiment [4] was “inactive” throughout. For the same compound, the activity (max response) in experiment [3] is -0.538%.
